# Source: PubChem BioAssay (EPA / NIEHS)
# Where “and” joins values, the source holds several entries; their conditions need not be identical. Equal values may be shown once. A structure can be active in one record and inactive in another. Calls of active or inactive are those of the source. Rule for the calls: active = hit-call score of the fitted dose curve at least 0.9, where 1 is the maximum; inactive = score below 0.9.
# Columns and labels:
# Details in all cases: mRNA level, 48 h; actives raise or lower the signal
# [1] = read-out: Apoptosis regulator Bcl-2 (Homo sapiens) (UniProt P10415); assay: LTEA_HepaRG_BCL2: Life Technologies and Expression Analysis (LTEA) Assay for Bcl-2 gene using HepaRG (AID 2283475)
# Procedure, shortened: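 Each chemical was tested in duplicate on HepaRG cultures held in serum-free induction medium for 48 h, highest concentration 100 uM with half-log dilutions. Transcript levels came from multiplexed qRT-PCR, normalised to housekeeping genes; activity was scored in either direction relative to DMSO.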
# [2] = read-out: Bcl-2 (BID) gene, BID (gene 637); assay: LTEA_HepaRG_BID: Life Technologies and Expression Analysis (LTEA) Assay for Bcl-2 (BID) gene using HepaRG (AID 2283476)
# Procedure, shortened: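 Assay used HepaRG hepatic cells treated 48 h in serum-free medium with half-log dilutions from 100 uM. Endpoint: BID mRNA, qRT-PCR, normalized to ACTB/GAPDH/POLR2A.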
# Caspase-3 (Homo sapiens) = Caspase-3 (Homo sapiens) (UniProt P42574); assay: LTEA_HepaRG_CASP3: Life Technologies and Expression Analysis (LTEA) Assay for cysteine-aspartic acid protease (CASP3) using HepaRG (AID 2283477)
# Caspase-3 (Homo sapiens), sequence (P42574 whole entry, looked up): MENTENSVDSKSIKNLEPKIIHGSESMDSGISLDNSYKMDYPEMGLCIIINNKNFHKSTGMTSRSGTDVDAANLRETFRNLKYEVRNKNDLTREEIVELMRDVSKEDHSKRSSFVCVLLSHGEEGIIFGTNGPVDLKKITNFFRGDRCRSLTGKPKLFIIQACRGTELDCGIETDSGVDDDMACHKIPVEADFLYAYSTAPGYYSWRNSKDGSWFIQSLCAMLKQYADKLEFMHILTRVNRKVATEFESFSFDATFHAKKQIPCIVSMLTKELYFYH
# Procedure, shortened: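 Differentiated HepaRG cells, plated 48 h, were treated in duplicate in serum-free induction medium for 48 h with eight half-log concentrations up to 100 uM in 0.5% DMSO. CASP3 mRNA measured by qRT-PCR, normalized to ACTB, GAPDH, POLR2A.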
# [3] = read-out: Cytochrome P450 (CYP24A1), CYP24A1 (gene 1591); assay: LTEA_HepaRG_CYP24A1: Life Technologies and Expression Analysis (LTEA) Assay for Cytochrome P450 (CYP24A1) using HepaRG (AID 2283478)
# Procedure, shortened: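 HepaRG cells plated 48 h, then exposed in duplicate in serum-free induction medium for 48 h to 8-point half-log series from 100 uM in 0.5% DMSO. CYP24A1 mRNA by Fluidigm qRT-PCR, normalized to ACTB, GAPDH, POLR2A; bidirectional fit versus DMSO.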
# [4] = read-out: Cytochrome P450 (CYP1A2), CYP1A2 (gene 1544); assay: LTEA_HepaRG_CYP1A2: Life Technologies and Expression Analysis (LTEA) Assay for Cytochrome P450 (CYP1A2) using HepaRG (AID 2283479)
# Procedure, shortened: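 Differentiated human HepaRG cells in serum-free induction medium exposed 48 hours in duplicate to 8 half-log concentrations from 100 uM, 0.5% DMSO. CYP1A2 mRNA quantified by qRT-PCR, normalized to ACTB, GAPDH and POLR2A; bidirectional fitting versus DMSO.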
# [5] = read-out: cysteine-aspartic acid protease (CASP8), CASP8 (gene 841); assay: LTEA_HepaRG_CASP8: Life Technologies and Expression Analysis (LTEA) Assay for cysteine-aspartic acid protease (CASP8) using HepaRG (AID 2283480)
# Procedure, shortened: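 qRT-PCR readout of CASP8 mRNA, normalized to three housekeeping genes, after 48 h chemical exposure of HepaRG cells; 8-point half-log series, top 100 uM, 0.5% DMSO vehicle. Bidirectional curve fitting against DMSO baseline.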
# [6] = read-out: Cytochrome P450 (CYP2B6), CYP2B6 (gene 1555); assay: LTEA_HepaRG_CYP2B6: Life Technologies and Expression Analysis (LTEA) Assay for Cytochrome P450 (CYP2B6) using HepaRG (AID 2283481)
# Procedure, shortened: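 Differentiated human HepaRG cells in serum-free induction medium, dosed in duplicate for 48 h over 8 half-log concentrations topping at 100 uM (0.5% DMSO). CYP2B6 mRNA measured by TaqMan qRT-PCR, normalized to ACTB, GAPDH, POLR2A; bidirectional fit versus DMSO.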
# [7] = read-out: Cytochrome P450 2C19 (Homo sapiens) (UniProt P33261); assay: LTEA_HepaRG_CYP2C19: Life Technologies and Expression Analysis (LTEA) Assay for CYP2C19 using HepaRG (AID 2283482)
# Procedure, shortened: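 Differentiated HepaRG cells in serum-free induction medium exposed 48 h in duplicate, 8 concentrations from 100 uM by half-log steps in 0.5% DMSO. CYP2C19 mRNA measured by TaqMan qRT-PCR, normalized to ACTB, GAPDH, POLR2A. Bidirectional fit versus DMSO.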
# CYP2C8 (gene 1558) = assay: LTEA_HepaRG_CYP2C8: Life Technologies and Expression Analysis (LTEA) Assay for CYP2C8 using HepaRG (AID 2283483)
# Procedure, shortened: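 HepaRG (human liver line), 48 h chemical exposure, 8-pt half-log series from 100 uM, 0.5% DMSO vehicle. Readout: CYP2C8 transcript by qRT-PCR, housekeeping-normalized. Bidirectional fit vs DMSO baseline.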
# CYP2C9 (gene 1559) = assay: LTEA_HepaRG_CYP2C9: Life Technologies and Expression Analysis (LTEA) Assay for CYP2C9 using HepaRG (AID 2283484)
# Procedure, shortened: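 HepaRG, 48 h dosing, 8-pt half-log series, top 100 uM, 0.5% DMSO vehicle. Read-out: CYP2C9 transcript by TaqMan qRT-PCR, housekeeping-normalized (ACTB/GAPDH/POLR2A). Gain or loss fitted vs DMSO baseline.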
# CYP2E1 (gene 1571) = assay: LTEA_HepaRG_CYP2E1: Life Technologies and Expression Analysis (LTEA) Assay for CYP2E1 using HepaRG (AID 2283485)
# Procedure, shortened: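 Assay uses 48 h exposure of HepaRG hepatic cells, eight concentrations to 100 uM. Expression of CYP2E1 is quantified by TaqMan qRT-PCR with ACTB, GAPDH and POLR2A normalization; curves fitted in both directions relative to vehicle.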
# CYP4A11 (gene 1579) = assay: LTEA_HepaRG_CYP4A11: Life Technologies and Expression Analysis (LTEA) Assay for CYP4A11 using HepaRG (AID 2283486)
# Procedure, shortened: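 Differentiated HepaRG cells, 48 h after plating, exposed in duplicate for 48 h to 8 half-log concentrations up to 100 uM in 0.5% DMSO in serum-free induction medium. CYP4A11 mRNA measured by TaqMan qRT-PCR, normalized to ACTB, GAPDH and POLR2A.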
# [8] = read-out: Cytochrome P450 3A4 (Homo sapiens) (UniProt P08684); assay: LTEA_HepaRG_CYP3A4: Life Technologies and Expression Analysis (LTEA) Assay for CYP3A4 using HepaRG (AID 2283487)
# Procedure, shortened: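 In a human hepatic line (HepaRG), duplicate wells were treated 48 h with up to 100 uM chemical in half-log dilutions. Endpoint: CYP3A4 mRNA induction or loss relative to 0.5% DMSO vehicle, by qRT-PCR.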
# [9] = read-out: DNA damage-inducible transcript 3 (DDIT3), DDIT3 (gene 1649); assay: LTEA_HepaRG_DDIT3: Life Technologies and Expression Analysis (LTEA) Assay for DNA damage-inducible transcript 3 (DDIT3) using HepaRG (AID 2283488)
# Procedure, shortened: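 Eight-point concentration-response (100 uM highest, half-log dilutions) in HepaRG, 48 h, duplicate wells. Endpoint: qRT-PCR mRNA, normalized (ACTB, GAPDH, POLR2A), bidirectional fitting with DMSO as baseline.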
# [10] = read-out: Pro-epidermal growth factor (Homo sapiens) (UniProt P01133); assay: LTEA_HepaRG_EGF: Life Technologies and Expression Analysis (LTEA) Assay for Epidermal growth factor (EGF) using HepaRG (AID 2283489)
# Procedure, shortened: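 HepaRG cells (~100,000/well, 48 h pre-culture) exposed in duplicate for 48 h in serum-free induction medium to 8 half-log concentrations up to 100 uM in 0.5% DMSO. EGF mRNA by qRT-PCR, normalized to ACTB/GAPDH/POLR2A; bidirectional fit versus DMSO.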
# [11] = read-out: Early growth response protein 1 (EGR1) transcription factor, EGR1 (gene 1958); assay: LTEA_HepaRG_EGR1: Life Technologies and Expression Analysis (LTEA) Assay for Early growth response protein 1 (EGR1) transcription factor using HepaRG (AID 2283490)
# Procedure, shortened: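 HepaRG, 48 h exposure, 8-pt half-log series from 100 uM, 0.5% DMSO vehicle; EGR1 transcript by TaqMan qRT-PCR (Fluidigm array), housekeeping-normalized; bidirectional fit relative to DMSO baseline.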
# [12] = read-out: Ezrin (EZR), EZR (gene 7430); assay: LTEA_HepaRG_EZR: Life Technologies and Expression Analysis (LTEA) Assay for Ezrin (EZR) using HepaRG (AID 2283491)
# Procedure, shortened: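 Gain or loss of EZR mRNA is scored relative to 0.5% DMSO in human HepaRG cultures treated 48 h with test chemicals in duplicate, eight half-log concentrations from 100 uM.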
# [13] = read-out: Cytochrome P450 3A7 (Homo sapiens) (UniProt P24462); assay: LTEA_HepaRG_CYP3A7: Life Technologies and Expression Analysis (LTEA) Assay for CYP3A7 using HepaRG (AID 2283492)
# Procedure, shortened: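 Differentiated HepaRG cells in serum-free induction medium exposed 48 h in duplicate to 8-point half-log series from 100 uM top in 0.5% DMSO. CYP3A7 mRNA by qRT-PCR, normalized to ACTB/GAPDH/POLR2A, bidirectional fit versus DMSO.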
# CYP3A5 (gene 1577) = assay: LTEA_HepaRG_CYP3A5: Life Technologies and Expression Analysis (LTEA) Assay for CYP3A5 using HepaRG (AID 2283493)
# Procedure, shortened: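 Readout was CYP3A5 mRNA by qRT-PCR. HepaRG cultures were exposed for 48 h in serum-free induction medium to chemicals at up to 100 uM, and responses were fitted in both directions relative to DMSO vehicle.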
# [14] = read-out: Fatty Acid-Binding Protein 1 (FABP1), FABP1 (gene 2168); assay: LTEA_HepaRG_FABP1: Life Technologies and Expression Analysis (LTEA) Assay for Fatty Acid-Binding Protein 1 (FABP1) using HepaRG (AID 2283494)
# Procedure, shortened: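 qRT-PCR readout of FABP1 transcript (normalized to three housekeeping genes) after 48 h chemical exposure of HepaRG cells; eight concentrations, half-log steps, max 100 uM, 0.5% DMSO vehicle; gain or loss fitted relative to DMSO baseline.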
# Cytochrome P450 3A7 (Homo sapiens), sequence (P24462 whole entry, looked up): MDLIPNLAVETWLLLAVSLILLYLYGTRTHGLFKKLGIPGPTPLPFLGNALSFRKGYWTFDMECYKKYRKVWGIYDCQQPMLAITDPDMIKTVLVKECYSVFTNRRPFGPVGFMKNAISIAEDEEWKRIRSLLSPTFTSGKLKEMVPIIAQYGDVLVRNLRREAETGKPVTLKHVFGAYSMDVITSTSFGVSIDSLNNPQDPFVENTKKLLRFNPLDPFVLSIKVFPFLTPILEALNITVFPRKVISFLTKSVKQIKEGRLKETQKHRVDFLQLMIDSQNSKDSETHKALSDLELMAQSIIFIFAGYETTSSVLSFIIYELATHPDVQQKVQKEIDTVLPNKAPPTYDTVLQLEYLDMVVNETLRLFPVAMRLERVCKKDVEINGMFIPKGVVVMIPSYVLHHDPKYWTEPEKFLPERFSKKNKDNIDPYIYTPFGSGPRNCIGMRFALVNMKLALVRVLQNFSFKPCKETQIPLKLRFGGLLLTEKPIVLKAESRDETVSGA
# Apoptosis regulator Bcl-2 (Homo sapiens), sequence (P10415 whole entry, looked up): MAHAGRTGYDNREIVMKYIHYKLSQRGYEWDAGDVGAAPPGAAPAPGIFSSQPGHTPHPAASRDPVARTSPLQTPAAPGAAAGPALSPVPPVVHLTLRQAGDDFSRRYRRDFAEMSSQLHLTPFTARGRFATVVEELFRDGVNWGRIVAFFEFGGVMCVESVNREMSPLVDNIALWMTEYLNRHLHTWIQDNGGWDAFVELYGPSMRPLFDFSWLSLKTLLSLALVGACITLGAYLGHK
# Cytochrome P450 2C19 (Homo sapiens), sequence (P33261 whole entry, looked up): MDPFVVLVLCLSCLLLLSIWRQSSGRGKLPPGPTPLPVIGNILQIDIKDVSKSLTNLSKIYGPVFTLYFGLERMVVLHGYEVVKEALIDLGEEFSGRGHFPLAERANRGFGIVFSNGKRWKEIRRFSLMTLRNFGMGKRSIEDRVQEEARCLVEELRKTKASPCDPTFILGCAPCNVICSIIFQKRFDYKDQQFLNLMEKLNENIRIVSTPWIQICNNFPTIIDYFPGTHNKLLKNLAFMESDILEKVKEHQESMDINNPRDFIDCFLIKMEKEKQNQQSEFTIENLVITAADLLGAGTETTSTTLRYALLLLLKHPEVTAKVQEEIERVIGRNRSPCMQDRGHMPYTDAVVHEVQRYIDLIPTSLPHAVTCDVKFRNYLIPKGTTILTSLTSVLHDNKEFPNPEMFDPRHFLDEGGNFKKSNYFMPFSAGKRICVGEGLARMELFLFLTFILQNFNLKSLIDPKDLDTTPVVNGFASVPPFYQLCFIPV
# Cytochrome P450 3A4 (Homo sapiens), sequence (P08684 whole entry, looked up): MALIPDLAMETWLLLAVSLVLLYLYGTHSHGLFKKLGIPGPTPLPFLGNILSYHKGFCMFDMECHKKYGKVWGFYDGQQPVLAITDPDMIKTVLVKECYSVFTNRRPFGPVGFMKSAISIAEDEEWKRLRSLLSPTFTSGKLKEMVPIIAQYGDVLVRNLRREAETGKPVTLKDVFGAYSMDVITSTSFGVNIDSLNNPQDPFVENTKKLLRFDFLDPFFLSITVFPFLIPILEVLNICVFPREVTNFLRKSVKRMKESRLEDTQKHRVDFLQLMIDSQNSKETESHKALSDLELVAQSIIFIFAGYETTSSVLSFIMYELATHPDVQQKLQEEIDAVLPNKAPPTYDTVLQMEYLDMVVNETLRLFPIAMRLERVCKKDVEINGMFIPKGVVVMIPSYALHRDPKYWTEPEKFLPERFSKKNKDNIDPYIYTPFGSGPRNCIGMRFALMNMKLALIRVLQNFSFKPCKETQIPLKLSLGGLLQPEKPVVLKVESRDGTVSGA
smiles,measurement,setting,value
CC(C)CCCCCCc1ccc(O)cc1,outcome,[1],inactive
same,outcome,[2],inactive
same,outcome,Caspase-3 (Homo sapiens),inactive
same,outcome,[3],inactive
same,outcome,[4],inactive
same,outcome,[5],inactive
same,outcome,[6],inactive
same,outcome,[7],inactive
same,outcome,CYP2C8 (gene 1558),inactive
same,outcome,CYP2C9 (gene 1559),inactive
same,outcome,CYP2E1 (gene 1571),inactive
same,outcome,CYP4A11 (gene 1579),inactive
same,AC50,[8],50 µM (active)
same,outcome,[9],inactive
same,outcome,[10],inactive
same,outcome,[11],inactive
same,outcome,[12],inactive
same,outcome,[13],inactive
same,outcome,CYP3A5 (gene 1577),inactive
same,outcome,[14],inactive
CCCN(CCC)c1c([N+](=O)[O-])cc(C(F)(F)F)c(N)c1[N+](=O)[O-],outcome,[1],inactive
same,outcome,[2],inactive
same,outcome,Caspase-3 (Homo sapiens),inactive
same,outcome,[3],inactive
same,outcome,[4],inactive
same,outcome,[5],inactive
same,AC50,[6],3.15 µM (active)
same,AC50,[7],5.41 µM (active)
same,outcome,CYP2C8 (gene 1558),inactive
same,outcome,CYP2C9 (gene 1559),inactive
same,AC50,CYP2E1 (gene 1571),16.2 µM (active)
same,AC50,CYP4A11 (gene 1579),28.9 µM (active)
same,outcome,[9],inactive
same,AC50,[10],21.2 µM (active)
same,outcome,[11],inactive
same,outcome,[12],inactive
same,outcome,[13],inactive
same,outcome,CYP3A5 (gene 1577),inactive
same,AC50,[14],24.9 µM (active)
CSC(=O)c1cccc2nnsc12,outcome,[1],inactive
same,outcome,[2],inactive
same,outcome,Caspase-3 (Homo sapiens),inactive
same,outcome,[3],inactive
same,outcome,[4],inactive
same,outcome,[5],inactive
same,outcome,[6],inactive
same,outcome,[7],inactive
same,outcome,CYP2C8 (gene 1558),inactive
same,outcome,CYP2C9 (gene 1559),inactive
same,outcome,CYP2E1 (gene 1571),inactive
same,outcome,CYP4A11 (gene 1579),inactive
same,outcome,[9],inactive
same,outcome,[10],inactive
same,outcome,[11],inactive
same,outcome,[12],inactive
same,outcome,[13],inactive
same,outcome,CYP3A5 (gene 1577),inactive
same,outcome,[14],inactive
CC(C)(c1ccc(O)cc1)c1ccc(O)cc1,outcome,[1],inactive
same,outcome,[2],inactive
same,outcome,Caspase-3 (Homo sapiens),inactive
same,outcome,[3],inactive
same,AC50,[4],50 µM (active)
same,outcome,[5],inactive
same,AC50,[6],50 µM (active) and 31.1 µM (active) and 64.4 µM (active)
same,AC50,[7],37.1 µM (active)
same,outcome,[7],inactive
same,outcome,CYP2C8 (gene 1558),inactive
same,AC50,CYP2C9 (gene 1559),9.92 µM (active)
same,outcome,CYP2C9 (gene 1559),inactive
same,outcome,CYP2E1 (gene 1571),inactive
same,outcome,CYP4A11 (gene 1579),inactive
same,outcome,[9],inactive
same,outcome,[10],inactive
same,outcome,[11],inactive
same,outcome,[12],inactive
same,outcome,[13],inactive
same,outcome,CYP3A5 (gene 1577),inactive
same,AC50,[14],50 µM (active)
same,outcome,[14],inactive
CCSC(=O)N(CC(C)C)CC(C)C,outcome,[1],inactive
same,outcome,[2],inactive
same,outcome,Caspase-3 (Homo sapiens),inactive
same,outcome,[3],inactive
same,outcome,[4],inactive
same,outcome,[5],inactive
same,outcome,[6],inactive
same,outcome,[7],inactive
same,outcome,CYP2C8 (gene 1558),inactive
same,outcome,CYP2C9 (gene 1559),inactive
same,outcome,CYP2E1 (gene 1571),inactive
same,outcome,CYP4A11 (gene 1579),inactive
same,outcome,[9],inactive
same,outcome,[10],inactive
same,outcome,[11],inactive
same,outcome,[12],inactive
same,outcome,[13],inactive
same,outcome,CYP3A5 (gene 1577),inactive
same,outcome,[14],inactive
